# From PubChem BioAssay AID1851 (National Center for Advancing Translational Sciences (NCATS), 2009)
# Out of some 16,000 compounds screened, about 4,000 (25%) were called active. Roughly 26% stayed inconclusive and do not appear here. Not all results are given here. A number with no mark means an inactive call. Calls come from the whole dose curve; as a rule, active = well fitted curve in the direction sought with a large enough effect; inconclusive = small, poorly fitted or top-dose-only effect, or effect the other way; inactive = no such curve, though single readings can be large or run the other way.
# Biological target: Cytochrome P450 2C9 (Homo sapiens) (UniProt P11712)
# Sequence (P11712 whole entry, looked up): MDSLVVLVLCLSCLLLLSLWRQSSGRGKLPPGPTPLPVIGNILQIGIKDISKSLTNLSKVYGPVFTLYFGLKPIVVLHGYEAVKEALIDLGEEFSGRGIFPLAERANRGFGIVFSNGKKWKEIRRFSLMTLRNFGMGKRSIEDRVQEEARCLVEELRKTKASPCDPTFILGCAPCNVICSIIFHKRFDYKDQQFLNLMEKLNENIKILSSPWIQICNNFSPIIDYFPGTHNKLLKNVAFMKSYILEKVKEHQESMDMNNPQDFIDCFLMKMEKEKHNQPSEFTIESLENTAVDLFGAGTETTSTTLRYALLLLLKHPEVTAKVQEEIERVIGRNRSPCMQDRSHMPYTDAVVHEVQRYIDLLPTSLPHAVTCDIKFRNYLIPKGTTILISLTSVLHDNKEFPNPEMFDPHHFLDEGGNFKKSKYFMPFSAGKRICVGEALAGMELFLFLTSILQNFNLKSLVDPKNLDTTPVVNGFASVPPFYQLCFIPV
# Assay: Cytochrome panel assay with activity outcomes
# Details: recombinant CYP, pro-luciferin dealkylation, luminescence, p450-cyp2c9; series mostly up to 57.1 µM; activity, negative = inhibition: at the top concentration
# % is set by controls: 0 for no effect and ±100 for the full control effect.
Compound,"activity, negative = inhibition",AC50
Cc1cccc(-c2nsc(SCC(=O)Nc3nccs3)n2)c1,,1.58 µM (active)
COC(=O)Nc1ccc2[nH]cc(CCNC(C)=O)c2c1,-6.3%,
Nc1nc(N)c2nn(-c3ccc(C(=O)O)cc3)nc2n1,7.68% [at 11.4 µM],
C/C(CCN1CCc2nc(-c3ccccc3)c(-c3ccccc3)cc2C1)=N\O[C@@H](C)CN1CCCc2nc(C)c(C)cc21,-19.9% [at 11.4 µM],
COc1cccc(CSCC(=O)O)c1,-12.1% [at 11.4 µM],
CS(=O)(=O)N1CCC[C@@]2(CCN(Cc3nccs3)C2)C1,-13.9%,
CCOc1cc(NC(=S)Nc2cccc(C)c2)c(OCC)cc1NC(=O)CC(C)C,-19.7%,
CO[C@]1(C2=NCCN2)COc2ccccc2O1,17.2%,
Cc1noc(C)c1-c1nccc(Nc2ccc(F)cc2)n1,25.8% [at 2.29 µM],
O=c1c(CCc2ccccc2)nc2cncnc2n1Cc1ccc(F)cc1,,7.94 µM (active)
NC(=O)OC[C@H](O)COc1ccc(Cl)cc1,13.5% [at 25.6 µM],
Cc1noc(C)c1C(=O)N1CCC[C@@]2(CCN(C(=O)NC(C)C)C2)C1,-5.38%,
CCCCC(=O)NNC(=S)NC(=O)c1cccc([N+](=O)[O-])c1,,10 µM (active)
COc1ccccc1S(=O)(=O)Nc1ccc(-c2nnc3n2CCCCC3)cc1,-3.81%,
COc1ccccc1N1CCN(c2nc(-c3ccccc3)cc(C(F)(F)F)n2)CC1,,5.62 µM (active)
Cc1ccccc1-n1nc2c(c1NC(=O)c1c(-c3ccccc3Cl)noc1C)CSC2,,1.41 µM (active)
COc1ccc2[nH]cc(CCNc3ncncc3-c3ccccc3CN(C)C)c2c1,4.66% [at 2.29 µM],
COC(=O)[C@@]1(Cc2ccc(F)cc2)[C@H]2c3cc(C(=O)N(C)C)n(Cc4c(CO)[nH]cc(C)c4=O)c3C[C@H]2CN1C(=O)c1ccccc1,,10 µM (active)
OC[C@@H]1O[C@@H](O)[C@H](N=Cc2ccc3c(c2)OCO3)[C@@H](O)[C@@H]1O,12.1% [at 11.4 µM],
CN(CCc1ccc(Cl)c(Cl)c1)CCN1CCCCCC1,-6.84%,
Cc1nc2ccccc2c(=O)n1NC(=O)c1ccccc1Cl,,7.94 µM (active)
CN1Cc2c(C(=O)OC(C)(C)C)ncn2-c2ccsc2C1=O,,5.01 µM (active)
O=S(=O)(N/N=C/c1ccc2c(c1)OCCO2)c1ccc(Cl)cc1,,1.41 µM (active)
COC(=O)N1CCC2(CCN(Cc3ccccc3OC)CC2)CC1,11.3%,
Cc1cc(C)nc(Nc2n[nH]c(-c3cccc4ccccc34)n2)n1,23.5%,

Compound,"activity, negative = inhibition",AC50
N#Cc1c(-c2ccc3c(c2)OCO3)ccn2nc(-c3cccc(C(F)(F)F)c3)nc12,6.23%,
CC(=O)N1CCC2(CCCN(Cc3nccs3)C2)CC1,-25.5%,
COc1ccc(C2(C(=O)N3CCOCC3)CCCC2)cc1,-17.7%,
COCCn1c(=O)c(-c2ccc(Cl)cc2)nc2cnc(N3CCOCC3)nc21,-14.6%,
COc1ccc(-n2nnnc2SCC(=O)Nc2ccccc2)cc1,-16.3%,
CN(Cc1ccco1)c1nc(-c2ccc3c(c2)OCO3)nc2ccccc12,-18.1% [at 2.29 µM],
O=C(O)CSCNC(=O)CC12CC3CC(CC(C3)C1)C2,-24.2%,
CC(=O)Nc1ccc(NC(=O)CC2Nc3cccc4cccc(c34)NC2=O)cc1 (centres undefined),,5.01 µM (active)
CNc1nc(-c2ccccc2OC)nc2ccccc12,7.89% [at 2.29 µM],
CN(C)c1ccc(-c2cncnc2NCCN2CCOCC2)cc1,1.82% [at 2.29 µM],
Cc1nc(Sc2ccccc2)c(C#N)cc1-c1ccccc1,,5.01 µM (active)
OC[C@@H]1O[C@@H](n2cnc3c(NC4CCCCC4)ncnc32)[C@@H](O)[C@H]1O,-26.3%,
O=[N+]([O-])c1ccc(N2CCN(Cc3ccccc3)CC2)c(S(=O)(=O)N2CCOCC2)c1,,17.8 µM (active)
N=C1CCC[C@@H]1C(=S)SCCC(N)=O,17.6% [at 11.4 µM],
COc1ccc(-c2nc3cnc(N4CCNCC4)nc3n(CCc3ccccc3)c2=O)cc1,,3.98 µM (active)
C[C@@H](CN1CCC(Cc2ccccc2)CC1)[C@H](O)c1ccc(O)cc1,18.2%,
CCCCCOC(=O)CSc1nnc(-c2ccccc2)c(=O)[nH]1,,2 µM (active)
O=C(CSc1nc2ccccc2c(=O)n1CCCC(=O)N1CCCC1)NCc1ccco1,,7.08 µM (active)
CCCn1c(=O)c2[nH]c(-c3ccc(OCC(=O)NCCN)cc3)nc2n(CCC)c1=O,-17.5%,
COc1ccc2cc3[n+](cc2c1OC)CCc1cc2c(cc1-3)OCO2,3.73% [at 25.6 µM],
CC(C)n1c(O)c(/C=C2\C=Nc3ccccc32)sc1=Nc1ccccc1,,2.51 µM (active)
COc1cc(N)c(Cl)cc1C(=O)CCC1CCN(CCNS(C)(=O)=O)CC1,,0.251 µM (active)
Cc1ccc(-n2c(SCC(=O)NCc3ccco3)nc3sc4c(c3c2=O)CC(C)(C)SC4)cc1,,2.24 µM (active)
CCNc1ncc2nc(-c3ccc(F)cc3)c(=O)n(CCC#N)c2n1,21.5%,
